Measured values taken from the supplement of paper PMC6555819.

What was measured:
Test in all cases: PBM binding z-score (relative to random genomic background probes); higher = stronger binding; sequences stand for … in GC…GCGATTGACAGCGTAGAATGAAGG
[1] = system: RARb homodimer (NR concentration 270 nM)
Method in brief: (§1)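 On custom Agilent 4×180K arrays, double-stranded probes with 34-nt variable regions carried direct-repeat seeds, single-nucleotide variants, half-site ablations or random human genomic background. Ligand-free nuclear receptor dimers were applied for 1 h, and binding was read with antibodies against each partner (one per run). Binding z-scores come from regression-normalized fluorescence, with the random background probes as reference.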

[2] = system: RARg:RXRa (NR concentration 270 nM, RXRa partner concentration 90 nM)
Method in brief: as §1

[3] = system: RARg homodimer (NR concentration 270 nM)
Method in brief: as §1

[4] = system: RXRa DBDmut IVT, anti-RXR (DBD mutation: RXRa K156A/R161A, NR concentration 90 nM)
Method in brief: as §1

[5] = system: RXRa homodimer (NR concentration 180 nM)
Method in brief: as §1

[6] = system: THRa:RXRa (NR concentration 90 nM, RXRa partner concentration 90 nM)
Method in brief: as §1

[7] = system: THRa homodimer (NR concentration 90 nM)
Method in brief: as §1

[8] = system: VDR:RXRa (NR concentration 270 nM, RXRa partner concentration 90 nM)
Method in brief: as §1

[9] = system: VDR homodimer (NR concentration 270 nM)
Method in brief: as §1

CCGTACGGGTCAAGGTTATAGCACGGGTGGTACG
PBM binding z-score [1]: 3.24 | PBM binding z-score [2]: 4.93 | PBM binding z-score [3]: 4.6 | PBM binding z-score [4]: 0.337 | PBM binding z-score [5]: 5.61 | PBM binding z-score [6]: 3.09 | PBM binding z-score [7]: 0.588 | PBM binding z-score [8]: 3.43 | PBM binding z-score [9]: 1.37

TCTAGTTGGTTACGGAGGTCACACACGACGGGTA
PBM binding z-score [1]: 3.79 | PBM binding z-score [2]: 4.2 | PBM binding z-score [3]: 3.66 | PBM binding z-score [4]: 1.12 | PBM binding z-score [5]: 4.33 | PBM binding z-score [6]: 3.52 | PBM binding z-score [7]: 2.49 | PBM binding z-score [8]: 4.27 | PBM binding z-score [9]: 3.21

CTATGTAGGTTAAGGGGGGCATTCAGTTTGAAAG
PBM binding z-score [1]: 2.88 | PBM binding z-score [2]: 3.52 | PBM binding z-score [3]: 2.84 | PBM binding z-score [4]: 2.58 | PBM binding z-score [5]: 2.76 | PBM binding z-score [6]: 3.12 | PBM binding z-score [7]: 2.39 | PBM binding z-score [8]: 6.21 | PBM binding z-score [9]: 4.81

ATATGCAGGTTAGGGTCATTCAGAAAGTAGGGAA
PBM binding z-score [1]: 3.2 | PBM binding z-score [2]: 4 | PBM binding z-score [3]: 3.17 | PBM binding z-score [4]: 2.15 | PBM binding z-score [5]: 5.23 | PBM binding z-score [6]: 3.89 | PBM binding z-score [7]: 2.86 | PBM binding z-score [8]: 4.26 | PBM binding z-score [9]: 3.64

TCTAGGAGGACACGAAGGTCAGAGCTTTCCAGAG
PBM binding z-score [1]: 3.47 | PBM binding z-score [2]: 3.15 | PBM binding z-score [3]: 3.8 | PBM binding z-score [4]: 0.842 | PBM binding z-score [5]: 2.01 | PBM binding z-score [6]: 2.61 | PBM binding z-score [7]: 0.635 | PBM binding z-score [8]: 2.25 | PBM binding z-score [9]: 0.851

TTACAAAGGTGAGCTGAGGTCGTTGATCCAACTC
PBM binding z-score [1]: 2.56 | PBM binding z-score [2]: 2.97 | PBM binding z-score [3]: 2.69 | PBM binding z-score [4]: 0.365 | PBM binding z-score [5]: 2.51 | PBM binding z-score [6]: 4.84 | PBM binding z-score [7]: 1.73 | PBM binding z-score [8]: 5.58 | PBM binding z-score [9]: 2.57

CCTTACGGTTCACTGACAGGTTATAGCATTTGGA
PBM binding z-score [1]: 1.26 | PBM binding z-score [2]: 3.49 | PBM binding z-score [3]: 0.922 | PBM binding z-score [4]: 3.31 | PBM binding z-score [5]: 2.05 | PBM binding z-score [6]: 1.53 | PBM binding z-score [7]: 0.708 | PBM binding z-score [8]: 2.6 | PBM binding z-score [9]: 2.95

ACTAGCAGGCCAAGAGTCACTCAAGATTAGTCCG
PBM binding z-score [1]: 0.0309 | PBM binding z-score [2]: 0.304 | PBM binding z-score [3]: 0.413 | PBM binding z-score [4]: -0.426 | PBM binding z-score [5]: 0.599 | PBM binding z-score [6]: 0.162 | PBM binding z-score [7]: -0.533 | PBM binding z-score [8]: -0.367 | PBM binding z-score [9]: -0.0236

ATATGTAGGTTAGCTGGCGTCATTCAGACTAGGC
PBM binding z-score [1]: -0.15 | PBM binding z-score [2]: 0.427 | PBM binding z-score [3]: 0.556 | PBM binding z-score [4]: -0.166 | PBM binding z-score [5]: 0.485 | PBM binding z-score [6]: -0.223 | PBM binding z-score [7]: -0.829 | PBM binding z-score [8]: -0.12 | PBM binding z-score [9]: -0.39

AGTCAAAGTTCTTCTAGGTAACGTAAGATATGCT
PBM binding z-score [1]: 0.172 | PBM binding z-score [2]: 0.404 | PBM binding z-score [3]: 0.586 | PBM binding z-score [4]: 1.41 | PBM binding z-score [5]: -0.133 | PBM binding z-score [6]: 1.71 | PBM binding z-score [7]: 0.292 | PBM binding z-score [8]: 0.489 | PBM binding z-score [9]: 0.746

CGAACTACGTCAAAGGACAGTGAAAGGCGACGTA
PBM binding z-score [1]: 0.995 | PBM binding z-score [2]: 0.411 | PBM binding z-score [3]: 0.951 | PBM binding z-score [4]: -0.164 | PBM binding z-score [5]: 0.202 | PBM binding z-score [6]: 0.0886 | PBM binding z-score [7]: -0.314 | PBM binding z-score [8]: -0.443 | PBM binding z-score [9]: -0.351

GCATACGGGTCAAAGGTTATAGCATGAATAGAAT
PBM binding z-score [1]: 3.26 | PBM binding z-score [2]: 6.95 | PBM binding z-score [3]: 4.87 | PBM binding z-score [4]: 2.46 | PBM binding z-score [5]: 9.53 | PBM binding z-score [6]: 3.81 | PBM binding z-score [7]: -0.445 | PBM binding z-score [8]: 5.37 | PBM binding z-score [9]: 1.56

CGAACTCGGTCAAAGGACAGTGAAAGGCGACGTA
PBM binding z-score [1]: 1.9 | PBM binding z-score [2]: 2.15 | PBM binding z-score [3]: 2.76 | PBM binding z-score [4]: 0.447 | PBM binding z-score [5]: 0.907 | PBM binding z-score [6]: 0.713 | PBM binding z-score [7]: -0.276 | PBM binding z-score [8]: 0.208 | PBM binding z-score [9]: -0.121

CTAACTAGGTCAAGGTCAAAGTCGGTTTGTGCCA
PBM binding z-score [1]: 5.03 | PBM binding z-score [2]: 5.89 | PBM binding z-score [3]: 6.45 | PBM binding z-score [4]: 3.03 | PBM binding z-score [5]: 5.12 | PBM binding z-score [6]: 4.19 | PBM binding z-score [7]: 3.77 | PBM binding z-score [8]: 5.07 | PBM binding z-score [9]: 3.88

CAATCTAGGTCACGAAAGGTCAAAGTCGAATGAC
PBM binding z-score [1]: 5.85 | PBM binding z-score [2]: 8.09 | PBM binding z-score [3]: 8.64 | PBM binding z-score [4]: 2.58 | PBM binding z-score [5]: 8.63 | PBM binding z-score [6]: 5.02 | PBM binding z-score [7]: 3.08 | PBM binding z-score [8]: 6.99 | PBM binding z-score [9]: 3.66

CCTAGTTGGTCAAGGTCCCACACGCTATAGGTAC
PBM binding z-score [1]: 1.27 | PBM binding z-score [2]: 0.7 | PBM binding z-score [3]: 1.19 | PBM binding z-score [4]: 0.446 | PBM binding z-score [5]: 0.433 | PBM binding z-score [6]: 0.687 | PBM binding z-score [7]: 0.94 | PBM binding z-score [8]: 0.398 | PBM binding z-score [9]: 0.734

GGAACGAGCGCAAAGTTGATAGCATCTGTCGACG
PBM binding z-score [1]: -0.951 | PBM binding z-score [2]: -0.446 | PBM binding z-score [3]: -0.392 | PBM binding z-score [4]: -0.219 | PBM binding z-score [5]: -0.2 | PBM binding z-score [6]: -0.823 | PBM binding z-score [7]: -1.24 | PBM binding z-score [8]: -0.765 | PBM binding z-score [9]: -0.905

ATATGTAGGTTAGTGTCATTCAGAAAGTAGGGAA
PBM binding z-score [1]: 1.31 | PBM binding z-score [2]: 1.14 | PBM binding z-score [3]: 1.06 | PBM binding z-score [4]: 0.868 | PBM binding z-score [5]: 0.992 | PBM binding z-score [6]: 0.837 | PBM binding z-score [7]: 0.558 | PBM binding z-score [8]: 1.04 | PBM binding z-score [9]: 0.794

ATATGTAGGTTAGGGTCATACAGAAAGTAGGGAA
PBM binding z-score [1]: 3.48 | PBM binding z-score [2]: 4.25 | PBM binding z-score [3]: 3.47 | PBM binding z-score [4]: 2.26 | PBM binding z-score [5]: 5.6 | PBM binding z-score [6]: 4.1 | PBM binding z-score [7]: 3.09 | PBM binding z-score [8]: 4.24 | PBM binding z-score [9]: 3.03

AGATTGAGGTTACCAAAGATCAGGGAAACGCTTG
PBM binding z-score [1]: 0.91 | PBM binding z-score [2]: 2.15 | PBM binding z-score [3]: 1.94 | PBM binding z-score [4]: 1.36 | PBM binding z-score [5]: 2.81 | PBM binding z-score [6]: 2.91 | PBM binding z-score [7]: 1 | PBM binding z-score [8]: 1.39 | PBM binding z-score [9]: 0.381

TCGAGTAGGTTGCGGGGGCATTCAGGGATGAAGA
PBM binding z-score [1]: 1.73 | PBM binding z-score [2]: 2.24 | PBM binding z-score [3]: 1.59 | PBM binding z-score [4]: 1.94 | PBM binding z-score [5]: 1.5 | PBM binding z-score [6]: 3.75 | PBM binding z-score [7]: 2.35 | PBM binding z-score [8]: 3.33 | PBM binding z-score [9]: 3.45

ACTAACAGGCCAAGGGTCACTCAAGATTAGTCCG
PBM binding z-score [1]: 4.08 | PBM binding z-score [2]: 4.46 | PBM binding z-score [3]: 4.16 | PBM binding z-score [4]: 1.23 | PBM binding z-score [5]: 4.7 | PBM binding z-score [6]: 2.9 | PBM binding z-score [7]: 0.619 | PBM binding z-score [8]: 3.07 | PBM binding z-score [9]: 1.46

CCTAGTTGGTCAAGGTAACACACGCTATAGGTAC
PBM binding z-score [1]: 1.22 | PBM binding z-score [2]: 0.88 | PBM binding z-score [3]: 1.36 | PBM binding z-score [4]: 0.599 | PBM binding z-score [5]: 0.724 | PBM binding z-score [6]: 1.85 | PBM binding z-score [7]: 1.57 | PBM binding z-score [8]: 0.707 | PBM binding z-score [9]: 0.864

GCTGCTAGGTCAGGATGGTCAGCTAACGGGTACG
PBM binding z-score [1]: 2.65 | PBM binding z-score [2]: 2.65 | PBM binding z-score [3]: 3.23 | PBM binding z-score [4]: 0.0831 | PBM binding z-score [5]: 1.18 | PBM binding z-score [6]: 1.7 | PBM binding z-score [7]: 0.189 | PBM binding z-score [8]: 0.56 | PBM binding z-score [9]: 0.124
